# Assay outcomes from PubChem BioAssay.
# TDP1 cell noCPT – qHTS for Inhibitors of human tyrosyl-DNA phosphodiesterase 1 (TDP1): qHTS in cells in absence of CPT; DT40 Tdp1-/- hTDP1 cells, no CPT, ATP luminescence, 48 h; Potency, µM (highest dose often 46.2 µM), for the others: at the top dose activity change, negative = growth inhibition, actives largely listed as inhibitors; hit rate 15% among 420,000; AID 686978, 2013; note: potency is the fitted concentration of half-maximal effect; nearly all actives have a fitted effect of over 55% in size
#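 Stably hTDP1-transfected Tdp1-null chicken DT40 cells were treated with library compounds minus camptothecin and grown for at least 48 hr at 37 °C, after which cellular ATP was quantified by luminescence.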
# HT1080-NT tox – qHTS for induction of synthetic lethality in tumor cells producing 2HG: qHTS for the HT-1080-NT fibrosarcoma cell line. Potency, µM (titrated, usually from 46.1 µM), for the others: at the highest dose activity, negative = less viability, hits mostly cytotoxic. hit rate 1.6% among 360,000. HT-1080-NT fibrosarcoma viability, CellTiter-Glo ATP luminescence, 48 h;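 note: NT is the 2HG producing partner of a matched IDH1 knockdown line; potency is the fitted concentration of half-maximal effect; 0% = DMSO-treated cells and -100% = media-only wells without cells; nearly all actives have a fitted effect of over 55% in size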
#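 Viability by CellTiter-Glo luminescence after 48 h compound exposure at 37C of HT-1080-NT cells (750/well, RPMI, 5% FBS). % activity scaled between DMSO wells and medium-only wells, then curve-fitted and categorized by curve class.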
# IL1B secr inh – qHTS for Inhibitors of Inflammasome Signaling: IL-1-beta AlphaLISA Primary Screen | activity change, % at 57.5 µM | THP-1 LPS/ATP IL-1B secretion, AlphaLISA, 16 h; stronger effect = lower value | hit rate 4.7% among 360,000; in the data active = activity change below about -50%; inconclusive = mostly about -30% to -49%
#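 Secreted IL-1B measured by AlphaLISA bead assay after 16 h compound exposure of THP-1 cells; compounds (final up to 57.5 uM) added 1 h before LPS (250 ng/mL) and ATP (1.25 mM) stimulation; lower signal means less secretion.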
# HT1080 IDH1KD tx – qHTS for induction of synthetic lethality in tumor cells producing 2HG: qHTS for the HT-1080-IDH1KD cell line; HT-1080 IDH1 knockdown viability, ATP luminescence, 48 h; Potency, µM (doses to about 46.1 µM), for inactives: top-dose activity, negative = toxicity, usual class: cytotoxic; hit rate 2% among 360,000; AID 686971, 2013;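 note: potency is the fitted concentration of half-maximal effect; 0% = DMSO wells and -100% = cell-free medium wells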
#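 % activity derives from luminescence (CellTiter-Glo), normalised to DMSO and no-cell wells. HT-1080-IDH1KD cells, 750/well, had 48 h compound exposure at 37 °C.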
# TDP1 cell CPT – qHTS for Inhibitors of human tyrosyl-DNA phosphodiesterase 1 (TDP1): qHTS in cells in presence of CPT | AID 686979, 2013 | Potency, µM (series often up to 46.2 µM), inactives show at the top dose activity change, negative = growth inhibition, actives largely listed as inhibitors | chicken DT40 Tdp1-/-;hTDP1 cells + 20 nM CPT, ATP luminescence, 48 h | hit rate 12% among 420,000; note: potency is the fitted concentration of half-maximal effect; nearly all actives have a fitted effect of over 55% in size
#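 Chicken DT40 Tdp1-/- cells complemented with human TDP1, 400 cells/well, exposed to compounds plus 20 nM camptothecin for at least 48 h at 37 C; viability read as ATP content by CellTiter-Glo luminescence.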
# An asterisk follows results filed as active; ? = inconclusive; . = no result shown; [ ] = remark or other dose. A selection: hits, their analogues and other compounds. The true share with any hit is near 19%. Unless noted, calls come from the whole dose curve; as a rule, active = well fitted curve in the direction sought with a large enough effect; inconclusive = small, poorly fitted or top-dose-only effect, or another doubt; inactive = no such curve, though single readings can be large; an effect the other way counts as inactive or inconclusive. Unless noted, % is set by controls: 0 for no effect and ±100 for the full control effect.
SMILES,TDP1 cell noCPT,HT1080-NT tox,IL1B secr inh,HT1080 IDH1KD tx,TDP1 cell CPT
OCC1(CCCc2ccccc2)CCN(C2CCSCC2)CC1,-23%,-3%,-70*,-3%,-17%
Cc1cccc(C(=O)NC2CCN(CC(=O)Nc3ccccc3Cl)CC2)c1,-5%,4%,-12,-3%,0%
O=C(NCc1ccccc1F)c1ccc(S(=O)(=O)N2CCCCCC2)cc1,?,-14%,-20,-1%,-6%
CCCC(=O)NC(c1cccs1)c1cc(Cl)c2cccnc2c1O (stereo not drawn),2.9µM*,-28%,89,?,5.2µM*
Cc1ccc(C)c(OCC(O)CN2CCCCC2C)c1 (stereo not drawn),?,-11%,17,1%,-20%
Cc1sc(NC(=O)C2C3C=CC(C3)C2C(=O)O)c(C(N)=O)c1-c1ccc(C(C)C)cc1 (stereo not drawn),?,-9%,0,?,?
CCCCn1c(N)c(N(CCC(C)C)C(=O)c2ccc(N3CCCC3=O)cc2)c(=O)[nH]c1=O,-9%,10%,-7,5%,-5%
CCOc1ccccc1NC(=O)N1CCN(S(=O)(=O)c2ccc3c(ccn3C)c2)CC1,-27%,.,.,.,-16%
BrC(=C\c1ccccc1)/C=N/Nc1ccc2nncn2n1,?,-8%,-86*,?,?
O=C(NCC1(c2ccccc2)CCCC1)c1ccccc1Br,?,2%,0,-25%,16µM*
COc1ccc(NS(=O)(=O)c2cc([N+](=O)[O-])ccc2N/N=C/c2c(C)[nH]c3ccccc23)cc1,23µM*,2%,21,-1%,?
CC(C)c1ccc([C@@H]2O[C@H](CCc3ccccc3)CC3=C2C(=O)OC(C)(C)O3)cc1,16µM*,-5%,20,-19%,?
CN(C)CC(C)(C)CNC(=S)Nc1ccc(S(=O)(=O)N2CCOCC2)cc1,?,0%,0,1%,-12%
NNC(=O)COc1cccc(Oc2ccccc2)c1,18µM*,-4%,-3,-7%,?
O=C(NN1C(=O)/C(=C\c2cccnc2)SC1=S)C(c1ccccc1)c1ccccc1,26µM*,-2%,7,-13%,?
CCOC(=O)c1ccc(NC(=O)CN(C)S(=O)(=O)c2ccc(Br)s2)cc1,?,-6%,-72*,-17%,5%
CCOC(=O)c1c(C)[nH]c(CCC(=O)NCc2ccc(OC)c(OC)c2)c1C,-10%,.,.,.,-9%
O=C(Nc1ccc(C(F)(F)F)cc1)C1=NN(C2CCS(=O)(=O)C2)C(=O)CC1 (stereo not drawn),-30%,-5%,-9,-16%,-23%
Cc1ccc(O)c(NC(=O)c2cc([N+](=O)[O-])ccc2Cl)c1,21µM*,-16%,-97*,?,?
Cc1onc(-c2ccccc2Cl)c1C(=O)Nc1ccccc1,?,-3%,0,-4%,12µM*
COc1ccccc1/C=C\C(=O)NCC(=O)N/N=C(/C)c1cccc([N+](=O)[O-])c1,?,-29%,68,?,?
Cc1nc2c(OCCN3C(=O)c4ccccc4C3=O)cccn2c1N(C)C(=O)CCC1CCCC1,7%,21%,13,22%,4%
COc1ccc(/C=C/C(=O)NC(=S)NNC(=O)c2cc(OC)c(OC)c(OC)c2)cc1,9.2µM*,-17%,84,?,?
COc1ccc(N2CCN(CCNC(=O)c3ccc(NC(=O)C4CCCO4)cc3)CC2)cc1 (stereo not drawn),-14%,5%,34,11%,-12%
COc1ccc(Nc2nc(NN)nc(Nc3ccc(OC)cc3)n2)cc1,13µM*,-20%,?,-7%,?
SMILES,TDP1 cell noCPT,HT1080-NT tox,IL1B secr inh,HT1080 IDH1KD tx,TDP1 cell CPT
COc1ccc(C(=O)/C=C/c2ccc(O)cc2)c2c1CC(O)C(C)(C)O2 (stereo not drawn),16µM*,-2%,-93*,-3%,?
Cc1cc(C)n2c(NCc3ccccc3)c(-c3cc4ccccc4o3)nc2n1,15µM*,-27%,10,?,16µM*
CCN(CC)CCNC(=O)c1c(C)oc2ncnc(N3CCOCC3)c12,-5%,.,.,.,5%
Cc1cc([N+](=O)[O-])nn1Cc1ccc(C(=O)N/N=C/c2ccc(O)cc2O)cc1,?,?,50,2.1µM*,?
CCOc1ccc2ccccc2c1C(=O)N1CCN(c2ccccc2)CC1,16µM*,?,22,7.9µM*,?
C[C@H](CO)N1C[C@H](C)[C@@H](CN(C)S(C)(=O)=O)Oc2c(NC(=O)Nc3ccc4c(c3)OCO4)cccc2C1=O,-8%,-6%,-17,-5%,-9%
COc1ccc(CC(=O)Nc2cccc(SC)c2)cc1OC,9.2µM*,-21%,9,-1%,12µM*
CCCn1c(/C=C/c2cc[n+](C)cc2)nc2ccccc21,-2%,14%,-8,17%,3%
CC(=O)N1CCc2cc(S(=O)(=O)NCCCN3CCCCC3)ccc21,22%,-3%,-7,3%,-2%
COc1cccc(-c2nnc(SCC(=O)N3CC(C)CC(C)C3)o2)c1 (stereo not drawn),21µM*,2%,-30,-1%,?
CC(C)(C)C(=O)N1CCN(c2ccc(NC(=O)c3ccco3)cc2)CC1,-20%,18%,?,20%,-6%
CCOc1ccc(CCN2C(=O)C(=O)N([C@@H](Cc3ccc(O)cc3)CN3CCC[C@H]3CN3C(=O)C(=O)NC[C@@H]3Cc3ccccc3)C[C@@H]2Cc2ccc(O)cc2)cc1,?,-11%,-52*,-20%,?
CC(NC(=O)C(=O)NN=C1CCCCCCCCCCC1)c1ccccc1 (stereo not drawn),-10%,15%,0,8%,2%
COCc1nnc(NC(=O)c2c(-c3c(Cl)cccc3Cl)noc2C)s1,?,?,20,21µM*,13µM*
O=C(NC1CC1)c1[nH]c(C(F)(F)F)nc1-c1ccccc1,-1%,11%,-9,12%,-9%
CC(C)(C)CC(C)(C)NC(=O)CSCC(=O)Nc1ccc2ccccc2c1,?,16µM*,-94*,-1%[9.24 µM],18µM*
CC(C)C(=O)NC(c1cccs1)c1cc([N+](=O)[O-])c2cccnc2c1O (stereo not drawn),?,?,-13,7.3µM*,?
Cn1c(-[n+]2c(-c3ccccc3)cc(-c3ccccc3)cc2-c2ccccc2)nc2cc([N+](=O)[O-])ccc21,?,12%,-6,13%,?
CO[C@H]1[C@H](NC(=O)c2ccco2)c2ccccc2C12CCN(Cc1cc(Cl)ccc1O)CC2,23µM*,.,.,.,-1%[9.04 µM]
